# Experimental data reported in the supplement of paper PMC12636033.
# ± gives the standard deviation of the averaged measurements. Whole data set: some 33,000 sequences, median “E-score (rank enrichment, -0.5 to 0.5)” near -0.0068, cut for the highest 2% near 0.24. This is one part of a sample in which the highest values are shown more often than they occur.
# System: muMax20 (Max(13-93) K31hArg/K57hArg, M65Nle)
# Assay: PBM 8-mer E-score (E-score (rank enrichment, -0.5 to 0.5)); higher = stronger preferential binding
# Experimental: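 Protein binding microarray (universal PBM chip covering all 10-mers in fixed probe flanks) with chemically synthesized human Max(13-93) bHLH-LZ analogs (not full-length Max) bearing noncanonical residues (hArg, Tha, Aib, Nle at 65) and aromatic Cys staples. Read-out per 8-mer (and its reverse complement): E-score (rank-based enrichment, -0.5 to 0.5) and Z-score of median probe intensity.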
row,Sequence,PBM 8-mer E-score
1,ATATACAC,0.169 ± 0.004
2,GCCTTGTA,0.029 ± 0.077
3,ATTGCAGA,-0.0371 ± 0.034
4,CTGGGAGC,-0.247 ± 0.043
5,ACCACGTG,0.477 ± 0.026
6,GACGGTGC,-0.0722 ± 0.033
7,AACGTGGC,0.0382 ± 0.033
8,CGAACAGA,-0.107 ± 0.056
9,AGGCGGGA,0.0523 ± 0.011
10,TATGTGAA,0.299 ± 0.074
11,GTCCAGGA,-0.157 ± 0.032
12,CAAAGATG,0.0977 ± 0.0035
13,ATTTCATC,0.17 ± 0.077
14,AGGCTATG,-0.0609 ± 0.077
15,ATAAAGTA,0.228 ± 0.048
16,ACTGAATA,0.0784 ± 0.014
17,GAAAAACA,0.16 ± 0.037
18,TGTACACA,0.251 ± 0.073
19,ATCCTGTC,-0.0955 ± 0.045
20,GAAACATC,0.0279 ± 0.095
21,CTAGCGAA,-0.129 ± 0.063
22,CACCGGAG,-0.173 ± 0.083

row,Sequence,PBM 8-mer E-score
1,CAAGGTAA,0.0156 ± 0.05
2,CTCCGAGC,-0.0246 ± 0.032
3,ATTACTCC,0.182 ± 0.07
4,AGTAACAG,0.142 ± 0.024
5,AGTATACC,0.077 ± 0.053
6,TATACATA,0.237 ± 0.023
7,GGGTCAAC,-0.0771 ± 0.079
8,CTCCATTC,0.102 ± 0.029
9,GTGTTTGA,0.241 ± 0.042
10,GAGGGGCC,-0.0409 ± 0.045
11,CACGTGCG,0.462 ± 0.035
12,CTGTGGTA,0.0865 ± 0.061
13,CGTTCGCA,-0.0226 ± 0.0093
14,ACACGCGG,0.246 ± 0.046
15,CCACGTTC,0.114 ± 0.033
16,AATTAGTA,0.28 ± 0.034
17,AAAAGTAA,0.12 ± 0.033
18,TATTAACA,0.128 ± 0.13
19,AATATTCC,0.149 ± 0.012
20,CCGTGTTC,0.00613 ± 0.046
21,CCCGAACC,-0.159 ± 0.21
22,CATGGTTA,0.103 ± 0.0075

row,Sequence,PBM 8-mer E-score
1,ACATAATG,0.231 ± 0.099
2,GAACGGAA,-0.0438 ± 0.095
3,ATTAGATA,0.262 ± 0.057
4,CGCGCTCC,-0.0678 ± 0.11
5,GGTCGGCA,-0.172 ± 0.038
6,ACCCACGA,0.0663 ± 0.055
7,AATTAATG,0.139 ± 0.05
8,CTTATTAC,0.101 ± 0.014
9,TGGGTTAA,0.053 ± 0.046
10,ATAATCAG,0.32 ± 0.072
11,AATAATAA,0.277 ± 0.011
12,CAGCGCAC,-0.171 ± 0.087
13,GGGAGGGA,0.0486 ± 0.024
14,AAAGGCCC,0.105 ± 0.034
15,GTATATTA,0.28 ± 0.025
16,AGAAACAA,0.2614 ± 0.0014
17,GCGGAGCA,-0.239 ± 0.06
18,CGGGAAGA,-0.0577 ± 0.15
19,CAGCCGAC,-0.22 ± 0.12
20,TACATGTA,0.157 ± 0.069
21,GATATTAA,0.134 ± 0.028
22,CGCCATTA,-0.0752 ± 0.029

row,Sequence,PBM 8-mer E-score
1,AAATACAC,0.273 ± 0.038
2,GATAGTAC,0.0698 ± 0.03
3,CCAATAAA,0.266 ± 0.026
4,AGCTAGAA,-0.0154 ± 0.041
5,GGAATAGA,0.0778 ± 0.075
6,GCGACACA,-0.067 ± 0.12
7,CCAAGTGA,-0.0263 ± 0.0041
8,AATAAAAA,0.266 ± 0.015
9,ATACATAG,0.181 ± 0.13
10,ATTTGTCA,0.123 ± 0.0081
11,ATAATATG,0.169 ± 0.035
12,ACGCCATA,0.0949 ± 0.073
13,GACCGAGC,-0.276 ± 0.069
14,AAATGTAT,0.241 ± 0.013
15,ACTGTATA,0.255 ± 0.011
16,AAATCGTA,0.248 ± 0.024
17,CGGTCCAG,-0.279 ± 0.069
18,CCGTCCCA,0.0086 ± 0.03
19,ACGTATTG,0.0861 ± 0.067
20,ATACATAC,0.169 ± 0.017
21,AATAACAT,0.256 ± 0.028
